The values that follow come from PubChem BioAssay AID2587 (National Center for Advancing Translational Sciences (NCATS), 2010).

Active and inactive are the calls of the source. Calls follow the shape of the dose curve; as a rule, active = well fitted curve in the direction sought with a large enough effect; inactive = no such curve, though single readings can be large or run the other way.

This assay deals with Lysosomal acid glucosylceramidase (Homo sapiens) (UniProt P04062). Description: qHTS Assay for Inhibitors and Activators of N370S glucocerebrosidase as a Potential Chaperone Treatment of Gaucher Disease: Chaperone Activity in Gauche Fibroblasts After Multi-day Incubation with Compound. The conditions noted are these: GC immunofluorescence, 5 days. The text has this: NIH Chemical Genomics Center [NCGC] NIH Molecular Libraries Probe Production Centers Network [MLPCN] MLPCN Grant: MH086442-01 Assay Submitter (PI): Wei Zheng Glucocerebrosidase (GC) catalyzes the hydrolysis of beta-glucocerebroside to glucose and ceramide in lysosomes. Mutations in the glucocerebrosidase gene result in Gaucher disease, an autosomal recessive lysosomal storage disorder. Many of the mutations encountered in patients with Gaucher disease are missense alterations that may cause misfolding, decreased stability and/or mistrafficking of this lysosomal protein. […] These inhibitors include iminosugar analogs and three non-iminosugar inhibitors identified from a previous HTS of 62,000 compounds with the wild type recombinant enzyme. However, the enhancement of enzyme activity by the chaperone action of an enzyme inhibitor must be balanced against the direct inhibition of the enzyme. An enzyme activator could also function as a chaperone by binding to the enzyme and helping to correct its misfolding and mistrafficking. […] This assay attempts to quantitate translocated glucocerebrosidase protein in patient-derived fibroblasts following extended compound incubation. […]
Sequence of Lysosomal acid glucosylceramidase (Homo sapiens) (P04062 whole entry N409S): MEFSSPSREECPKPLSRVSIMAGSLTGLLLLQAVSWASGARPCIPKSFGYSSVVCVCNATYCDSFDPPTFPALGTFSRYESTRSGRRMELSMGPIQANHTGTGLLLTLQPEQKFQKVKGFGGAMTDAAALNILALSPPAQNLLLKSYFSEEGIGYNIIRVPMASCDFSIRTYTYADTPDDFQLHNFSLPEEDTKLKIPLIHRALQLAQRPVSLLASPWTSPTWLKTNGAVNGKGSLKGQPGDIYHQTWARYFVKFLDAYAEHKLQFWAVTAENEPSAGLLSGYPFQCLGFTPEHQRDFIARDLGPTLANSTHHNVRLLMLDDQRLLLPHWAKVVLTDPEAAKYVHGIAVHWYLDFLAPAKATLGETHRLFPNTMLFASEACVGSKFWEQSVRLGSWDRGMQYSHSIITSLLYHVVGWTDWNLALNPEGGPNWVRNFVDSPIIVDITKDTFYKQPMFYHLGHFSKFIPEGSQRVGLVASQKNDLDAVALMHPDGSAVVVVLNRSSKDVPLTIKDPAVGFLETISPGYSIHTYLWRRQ
NCGC Assay Protocol Summary: 1. […] Visualized using a fluorescence microscope and the intensity of fluorescence in the selected areas were calculated. […]
(In general: Quantitative high-throughput screening tests each substance at several concentrations.)
Regarding `O=S(=O)(c1ccc2ccccc2c1)N1CCN(c2nc(-c3cccs3)nc3ccccc23)CC1`, the Potency was 501 nM (active).
For `S=C(NCCCc1cnc[nH]1)NCCCN(Cc1ccc(Cl)c(Cl)c1)c1ccc(Br)cn1`, the Potency was 316 nM (active).
